D2 ag-1 – Beta-Arrestin HTS for Positive Allosteric Modulators of the Human D2 Dopamine Receptor: Agonists | DiscoveRx PathHunter D2 beta-arrestin, luminescence, 90 min; 100% = 57 uM dopamine signal | 360,000 compounds, 0.084% hits | D(2) dopamine receptor (Homo sapiens), P14416 | activation, % (test concentration not listed) | AID 624465, 2012; in the data active = activation above about 40%
Target sequence (P14416 whole entry, looked up): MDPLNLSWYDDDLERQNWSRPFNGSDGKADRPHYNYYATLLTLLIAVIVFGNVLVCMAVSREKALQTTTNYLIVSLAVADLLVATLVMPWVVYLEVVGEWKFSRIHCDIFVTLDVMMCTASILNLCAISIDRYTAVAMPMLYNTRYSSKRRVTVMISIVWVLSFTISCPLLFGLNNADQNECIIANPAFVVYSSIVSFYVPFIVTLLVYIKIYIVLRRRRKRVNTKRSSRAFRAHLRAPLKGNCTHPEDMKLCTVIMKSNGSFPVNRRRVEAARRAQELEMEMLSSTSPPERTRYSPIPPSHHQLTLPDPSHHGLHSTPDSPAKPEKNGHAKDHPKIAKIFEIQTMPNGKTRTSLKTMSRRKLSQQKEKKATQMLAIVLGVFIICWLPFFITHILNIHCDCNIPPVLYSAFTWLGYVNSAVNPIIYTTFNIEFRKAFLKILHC
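Agonist mode: compounds alone added to overnight-plated D2 PathHunter cells for 90 min at 37 C, with 57 uM final dopamine (EC100) defining full response. Beta-arrestin recruitment detected by chemiluminescent reagent, read after 1 h at ambient temperature.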
D2 ag-2 – HTS Assay for Allosteric Agonists of the Human D2 Dopamine Receptor: Primary Screen for Agonists. activation, % at 2 µM. AID 485358, 2010. HEK293 T-REx D2 cells, calcium flux agonist mode. 340,000 compounds, 0.53% hits. D(2) dopamine receptor (Homo sapiens), P14416;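 active = activation over 3 SD above normal in the single-dose calcium agonist read, cut at about 30% in these data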; also: 0% is about no effect
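Tetracycline-induced HEK293 Trex cells with D2 receptor force-coupled to calcium signaling, plated overnight at 30 C and loaded with no-wash calcium dye. Calcium flux read kinetically for 180 s after compound addition; responses flag agonists.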
D2 PAM-1 – Beta-Arrestin HTS for Positive Allosteric Modulators of the Human D2 Dopamine Receptor: Potentiators | D(2) dopamine receptor (Homo sapiens), P14416 | DiscoveRx D2 beta-arrestin cells, luminescence, 90 min; 100% = 57 uM dopamine signal | potentiation, % (no concentration beside the values) | 360,000 compounds, 0.23% hits | AID 624464, 2012; in the data active = potentiation above about 50%
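D2 cells co-treated with compound plus 50 nM dopamine (EC20) for 90 min at 37 deg C to detect potentiation. Beta-arrestin recruitment was read as enzyme-fragment luminescence after 1 h at ambient temperature. Full response was set by 57 uM dopamine.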
D2 antag – HTS Assay for Allosteric Antagonists of the Human D2 Dopamine Receptor: Primary Screen for Antagonists | D(2) dopamine receptor (Homo sapiens), P14416 | 340,000 compounds, 2% hits | HEK293 TREx D2 cells, calcium flux, dopamine EC80 | inhibition, % at 10 µM; in the data active = inhibition above about 30%; inactive = below that, where a call was filed; also: 0% is about no effect
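Measurement of antagonist activity uses fluorescent calcium dye in inducible HEK293 T-REx D2 cells: 10 s baseline, compound addition with 180 s read, EC80 dopamine addition with a further 180 s read.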
D2 PAM-2 – HTS Assay for Positive Allosteric Modulators of the Human D2 Dopamine Receptor: Primary Screen for Potentiators; potentiation, % at 10 µM; 340,000 compounds, 0.34% hits; HEK293 T-REx D2, calcium flux, EC20 dopamine potentiation; AID 485347, 2010; D(2) dopamine receptor (Homo sapiens), P14416;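 active = potentiation over 3 SD above the plate norm, cut at about 30% in these data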; also: 0% is about no effect
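Potentiation of an EC20 dopamine calcium response is measured in a force-coupled, tetracycline-inducible Hek293 Trex D2 line. Compound-only kinetic reads over 180 s flag agonists before dopamine addition.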
* = called active by the depositor; · = no result shown. A selection: hits, their analogues and other compounds. The true share with any hit is near 2.4%.

SMILES | D2 ag-1 | D2 ag-2 | D2 PAM-1 | D2 antag | D2 PAM-2
CCN(CC)CCn1c(NC(=O)c2ccc(C(F)(F)F)cc2)nc2ccccc21 | -3.5 | -1.2 | -25.5 | 88.3* | -30.7
Cc1ccc(Nc2nnc(SCC(=O)NC3CCS(=O)(=O)C3)s2)c(C)c1 (stereo not drawn) | -7.1 | 0.8 | -34.8 | 38.8* | -8.2
O=C(CN1CCC(NC(=O)C2CC2)CC1)Nc1cccc(F)c1 | -3.3 | 0.2 | -19.0 | 31.5* | -21.2
O=C(Cc1cc(=O)[nH][nH]1)N/N=C/c1ccccc1Cl | -1.1 | -0.3 | 2.5 | -13.3 | 9.1
Cc1ccc(S(=O)(=O)Cc2ccc(C(=O)NCCCN3CCCC3=O)o2)cc1 | -3.3 | 0.9 | 1.1 | 34.0* | -3.1
COc1ccc(-c2nc(C)c(CCNC(=O)c3c(F)cccc3F)s2)cc1 | · | 1.0 | · | · | 8.7
Cn1cc(CN2CCN(c3ccccc3)CC2)c2ccccc21 | 7.3 | 74.1* | -10.1 | 80.9* | -15.8
c1coc(CNC2CCCCC2)c1 | -3.4 | -0.8 | -1.6 | -13.2 | 32.3*
N#CC1=C(N)Oc2cc(O)c(Cl)cc2C1c1cccnc1 (stereo not drawn) | 4.3 | 14.0 | -5.0 | -3.2 | 0.2
CCCn1cc(CN2CCC(n3nccc3NC(=O)CCOc3ccccc3)CC2)c(C)n1 | 0.1 | 0.9 | -13.1 | -3.9 | 6.3
CCOC(=O)c1c(C)[nH]c(C(=O)COC(=O)C2CC2)c1C | -0.4 | -0.3 | -3.2 | -8.7 | -7.9
Nc1nnc(SCC(=O)Nc2ccccc2C(F)(F)F)s1 | · | -1.9 | · | · | 8.2
COc1ccc(OC)c(N2C(=O)CC(Cc3ccc(C)cc3)C2=O)c1 (stereo not drawn) | 0.3 | -0.6 | 3.4 | -1.7 | 34.7*
CCN(CC)c1sc(S(=O)(=O)c2ccccc2)nc1S(=O)(=O)c1ccc(C)cc1 | · | 0.9 | · | · | 16.6
N#Cc1c(-c2ccc(F)cc2)cc(-c2cccnc2)nc1N | 0.1 | · | 2.0 | · | ·
O=C1Nc2ccccc2N(O)N1c1cc(-c2ccccc2)[nH]n1 | -0.1 | 2.2 | 0.3 | 13.5 | -3.3
Oc1ccccc1N1CCN(c2ncnc3scc(-c4ccc(F)cc4)c23)CC1 | 1.7 | · | 1.7 | · | ·
COc1ccc(C(CNC(=O)COc2cc(C)cc(C)c2)N2CCOCC2)cc1 (stereo not drawn) | · | 0.1 | · | · | 7.1
O=C(CCCN1CCC(C(=O)c2ccc(F)cc2)CC1)c1ccc(F)cc1 | -3.4 | -3.0 | -4.5 | 71.5* | -19.5
CCN(CC)CCn1c(NCc2ccc3c(c2)OCO3)nc2ccccc21 | -1.4 | 0.6 | -10.4 | 32.7* | -19.9
CCCCCCCCCCCNC(=O)c1ccoc1C | -2.8 | · | -0.5 | 7.6 | 7.7
O=C(Nc1cccnc1Cl)c1cc(-c2ccc(F)cc2)on1 | -2.2 | -0.1 | -7.0 | -3.2 | 34.0*
Fc1ccc(NC(=S)NC2CC3CCCC(C2)N3Cc2cccs2)cc1 (stereo not drawn) | -4.2 | 0.0 | -22.7 | 15.0 | -12.9
O=S(=O)(c1ccccc1)N1CCN(C(=S)NCCc2ccccc2)CC1 | -3.9 | 0.0 | -2.5 | 38.4* | -3.1
COc1ccc(C(=O)N(Cc2sccc2C)C2CCS(=O)(=O)C2)cc1 (stereo not drawn) | 2.9 | -0.8 | -14.3 | 37.8* | 0.0
SMILES | D2 ag-1 | D2 ag-2 | D2 PAM-1 | D2 antag | D2 PAM-2
CC(=O)Nc1cccc(Oc2ncnc3scc(-c4ccc(C)cc4)c23)c1 | 5.4 | 0.8 | 7.3 | 33.9* | -6.3
Cc1ccc(NC(=O)CN2CCN(c3ccccc3F)CC2)cc1F | · | -2.6 | · | · | -28.5
O=C(CN(CCN1CCOCC1)C(=O)Cn1nnc(-c2ccc(F)cc2)n1)NC1CCCCC1 | -4.0 | 0.7 | -6.2 | 70.6* | 6.0
CCOC(=O)C1CCCN(C(=O)c2cc(-c3ccncc3)nc3ccccc23)C1 (stereo not drawn) | -4.0 | -0.3 | 8.9 | -3.9 | 8.4
Cc1ccc(N=Cc2sc(O)c3ccccc23)cc1 | 11.6 | 64.9* | -0.9 | -5.8 | -6.6
Cc1sc2ncnc(NC3CCN(Cc4ccccc4)CC3)c2c1C | 0.9 | 0.6 | -16.8 | 68.0* | -20.4
COc1ccccc1-c1cc(C(=O)NCc2ccccc2)no1 | 1.5 | 0.5 | -19.9 | 80.6* | -25.9
CCc1ccc(C2C(C(=O)Nc3ccccc3OC)=C(C)Nc3nc(SCc4ccccc4)nn32)cc1 (stereo not drawn) | · | · | · | · | 9.5
CCOc1ccc(OCC)c(NS(=O)(=O)c2cc(-c3cnc(C)o3)ccc2OC)c1 | · | 2.1 | · | · | -4.2
Oc1ccc(-c2nccc(-c3ccc(Cl)cc3)n2)cc1 | 3.3 | -0.6 | -5.2 | 2.4 | -0.9
O=C(Cc1cccc(NC(=O)C2CCCN(C(=O)C3CCCCC3)C2)c1)Nc1ccc(C(=O)N2CCOCC2)cc1 (stereo not drawn) | -3.1 | · | -2.5 | · | ·
CCCOc1ccc(CN(C(=O)c2cc(=O)c3ccc(C)cc3o2)C2CCS(=O)(=O)C2)cc1 (stereo not drawn) | · | 1.0 | · | · | 12.8
Cc1cc(OCCCCCN2CCCC2)ccc1Cl | -7.5 | 1.2 | -4.5 | 58.8* | -16.6
CC1CN(CCCCOc2ccc(Cl)c3ccccc23)CC(C)O1 (stereo not drawn) | -0.1 | -2.5 | -12.2 | 58.3* | -23.8
CSc1nc(C)cc(/C=C\c2ccccc2)c1C#N | -4.5 | -0.7 | -14.5 | -8.1 | 41.4*
CC1(C(=O)O)CCC(C(=O)Nc2ccc(OC(F)(F)Cl)cc2)C1(C)C (stereo not drawn) | 2.4 | 0.9 | -7.6 | 42.8* | -5.2
CCOCCCNc1nc2c(C)cccn2c(=O)c1/C=C1\SC(=S)N(CC(C)C)C1=O | -1.1 | 5.4 | 0.2 | 18.1 | 5.1
CN1CCN(Cc2cc(=O)oc3ccc(Cl)cc23)CC1 | -4.1 | 1.0 | -15.0 | 44.8* | -6.2
C=CCC(C#N)(c1ccc(OC)c(OC)c1)c1cnccn1 (stereo not drawn) | -4.0 | -0.1 | -8.7 | 6.1 | 5.0
CCC1=C(OC(=O)N(CC)CC)N2C(=O)OC(=NCC(=O)OC)[C@]2(Cc2ccccc2)[C@H]2C1=CC[C@H]1C(=O)N(C)C(=O)[C@H]12 | -2.7 | -0.2 | -4.8 | -9.5 | 7.8
O=C(COC(=O)/C=C/c1cccc([N+](=O)[O-])c1)Nc1ccc(Cl)cn1 | -1.7 | 0.1 | -3.5 | 39.3* | 13.3

High-throughput results as filed in PubChem.
